In the supplement of paper PMC12350171:
Structures can show the parent of a compound that is named as a salt. Values without a mark were called inactive.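 Rule for the calls: active = AUC significantly below DMSO controls by Student t-fit with adjusted P under 0.01; inactive = not significantly reduced.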

System: Haemophilus parainfluenzae
Test: growth AUC normalised to DMSO control (fraction of control); higher = less growth inhibition, active = hit call of the paper
Conditions: 20 µM
Outline: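 After two anaerobic passages, pathogens were added at a starting OD578 of 0.01 to pre-reduced mGAM plates holding compound at 20 μM with 1% DMSO; hemin and NAD were supplemented for Haemophilus parainfluenzae. Sealed with breathable membranes, plates were read at OD578 hourly for 24 h, in three biological replicates. The trapezoidal rule, applied up to the exponential-to-stationary transition, gave the growth-curve AUC, which was normalised to DMSO controls on the same plate.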

SMILES | growth AUC normalised to DMSO control
CCN(CC)CCNc1ccc(CO)c2sc3ccccc3c(=O)c12 [Hycanthone] | 0.986
CCCCOc1ccc(OCCCN2CCOCC2)cc1 [Pramoxine hydrochloride] | 0.936
N=C(N)NCCN1CCCCCCC1 [Guanethidine sulfate] | 1.03
CC(N)CCCC(C)(C)O (centres undefined) [Heptaminol hydrochloride] | 1.02
CN1C2CCCC1CC(NC(=O)c1nn(C)c3ccccc13)C2 (centres undefined) [Granisetron] | 1.02
Nc1ccc(S(=O)(=O)NC(=O)c2ccccc2)cc1 [Sulfabenzamide] | 1.1
CC(C)NC[C@H](O)COc1ccc(CC(N)=O)cc1 [(S,-) Atenolol] | 1.01
N=C(N)N1CCc2ccccc2C1 [Debrisoquin sulfate] | 0.978
Cc1cc(NS(=O)(=O)c2ccc(N)cc2)no1 [Sulfamethoxazole] | 1.01
CC1(C)O[C@@H]2C[C@H]3[C@@H]4C[C@H](F)C5=CC(=O)C=C[C@]5(C)[C@H]4[C@@H](O)C[C@]3(C)[C@]2(C(=O)CO)O1 [Flunisolide] | 0.945
CC(C)(Oc1ccc(CCNC(=O)c2ccc(Cl)cc2)cc1)C(=O)O [Bezafibrate] | 0.984
COC(=O)Nc1nc2cc(C(=O)c3cccs3)ccc2[nH]1 [Nocodazole] | 1.03
S=c1[nH]cnc2nc[nH]c12 [Mercaptopurine] | 0.997
OC(c1cc(C(F)(F)F)nc2c(C(F)(F)F)cccc12)C1CCCCN1 (centres undefined) [Mefloquine hydrochloride] | 0.903
CC(C)(C)NC[C@H](O)COc1cccc2c1CCCC2=O [(-) Levobunolol hydrochloride] | 0.989
CCn1cc(C(=O)O)c(=O)c2ccc(C)nc21 [Nalidixic acid sodium salt] | 0.813 (active)
C=CC1=C(C(=O)O)N2C(=O)[C@@H](NC(=O)/C(=N\OCC(=O)O)c3csc(N)n3)[C@H]2SC1 [Cefixime] | 0.0416 (active)
OCCN1CCN(CCCN2c3ccccc3C=Cc3ccccc32)CC1 [Opipramol dihydrochloride] | 0.911
CC(CCc1ccc(O)cc1)NCCc1ccc(O)c(O)c1 (centres undefined) [Dobutamine hydrochloride] | 1.05
Cc1onc(-c2ccccc2)c1C(=O)N[C@@H]1C(=O)N2[C@@H]1SC(C)(C)[C@@H]2C(=O)O [Oxacillin sodium] | 0.928

SMILES | growth AUC normalised to DMSO control
O=C(O)c1cc(/N=N/c2ccc(S(=O)(=O)Nc3ccccn3)cc2)ccc1O [Sulfasalazine] | 1.04
CCCCC(O)c1ccccc1 (centres undefined) [Fenipentol] | 0.989
CN1C(C(=O)Nc2ccccn2)=C(O)c2sccc2S1(=O)=O [Tenoxicam] | 0.948
CCn1cc(C(=O)O)c(=O)c2cnc(N3CCNCC3)nc21 [Pipemidic acid] | 0.915
NC(=O)c1cccnc1 [Nicotinamide] | 1.04
CCCOc1ccccc1-c1nc2[nH]nnc2c(=O)[nH]1 [Zaprinast] | 1.01
O=C(NCCN1CCOCC1)c1ccc(Cl)cc1 [Moclobemide] | 0.971
C[C@@H]1CCC[C@H](C)N1NC(=O)c1ccc(Cl)c(S(N)(=O)=O)c1 [Clopamide] | 0.984
CCN1CCN(C(=O)N[C@@H](C(=O)N[C@@H]2C(=O)N3C(C(=O)O)=C(CSc4nnnn4C)CS[C@H]23)c2ccc(O)cc2)C(=O)C1=O [Cefoperazone dihydrate] | 0.0355 (active)
Clc1ccc(COC(Cn2ccnc2)c2ccc(Cl)cc2Cl)cc1 (centres undefined) [Econazole nitrate] | 1.09
NNc1nncc2ccccc12 [Hydralazine hydrochloride] | 1.03
CC(=O)OCC(=O)[C@@]1(OC(C)=O)[C@@H](C)C[C@H]2[C@@H]3C[C@H](F)C4=CC(=O)C=C[C@]4(C)[C@@]3(F)[C@@H](O)C[C@@]21C [Diflorasone Diacetate] | 0.953
Cc1c(NC(=O)c2cccnc2)c(=O)n(-c2ccccc2)n1C [Nifenazone] | 1.01
CCN1CCC[C@H]1CNC(=O)c1c(O)c(Cl)cc(Cl)c1OC [Raclopride] | 0.944
CCN(CCCCOC(=O)c1ccc(OC)c(OC)c1)C(C)Cc1ccc(OC)cc1 (centres undefined) [Mebeverine hydrochloride] | 1.03
CC(C)NCC(O)c1cc(O)cc(O)c1 (centres undefined) [Metaproterenol sulfate] | 0.99
CN(C)/N=N/c1[nH]cnc1C(N)=O [Dacarbazine] | 0.999
Cc1ncc([N+](=O)[O-])n1CCO [Metronidazole] | 0.906
Clc1ccc2c(c1)CCc1cccnc1C2=C1CCNCC1 [Desloratadine] | 1.03
